Screening data deposited in PubChem BioAssay by National Center for Advancing Translational Sciences (NCATS).
TDP1 cell CPT – qHTS for Inhibitors of human tyrosyl-DNA phosphodiesterase 1 (TDP1): qHTS in cells in presence of CPT; chicken DT40 Tdp1-/-;hTDP1 cells + 20 nM CPT, ATP luminescence, 48 h; Potency, µM (highest dose often 46.2 µM), usual class: inhibitors; 420,000 compounds, 12% hits; further: nearly all actives have a fitted effect of over 55% in size
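Chicken DT40 Tdp1-/- cells stably complemented with human TDP1 were seeded at 400 cells/well in medium containing 20 nM camptothecin, exposed to pin-transferred compounds, and grown at 37 °C for at least 48 hr. Viability was read as ATP luminescence.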
TGFb inhibitor – qHTS for Inhibitors of TGF-b; HepG2 CAGA-GFP TGF-b/SMAD3 reporter, GFP fluorescence, 18 h; TGF-beta stimulated, 500 pg/mL final; Potency, µM (top dose mostly 46.1 µM), actives largely listed as inhibitors; 410,000 compounds, 1.2% hits; AID 588855, 2011; further: nearly all actives have a fitted effect of over 65% in size
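HEPG2 CAGA-GFP reporter cells (1000/well, DMEM with 1% FBS) received compounds, then recombinant TGF-beta at 500 pg/mL final for 18 hours at 37 degrees C. Per-cell GFP summed per well was normalised to unstimulated and stimulated DMSO controls before curve fitting.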
HepG2 tox – qHTS for Inhibitors of TGF-b: Cytotox Counterscreen; HepG2 CAGA-GFP viability, ATP luminescence, 18 h; Potency, µM (titrated, usually from 46.1 µM), actives largely listed as cytotoxic; 410,000 compounds, 0.76% hits
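CellTiter-Glo luminescence gave cytotoxicity after 18 hours at 37 degrees C. The cells were HepG2 CAGA-GFP in 1% FBS DMEM, stimulated with 500 pg/mL TGF-beta after compound addition. %Activity was normalised to no-cell wells (complete cell-killing) and DMSO (no toxicity), and curves were fitted and classified.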
HT1080 IDH1KD tx – qHTS for induction of synthetic lethality in tumor cells producing 2HG: qHTS for the HT-1080-IDH1KD cell line. HT-1080 IDH1 knockdown viability, ATP luminescence, 48 h. Potency, µM (titrated, usually from 46.1 µM), hits mostly cytotoxic. 360,000 compounds, 2% hits
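HT-1080-IDH1KD cells (IDH1 knocked down), 750/well in RPMI with 5% FBS, treated with compound 48 h at 37 degrees C. Viability by CellTiter-Glo luminescence, normalised to DMSO and no-cell wells; concentration-response curves classed.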
DT40 TDP1 no CPT – qHTS for Inhibitors of human tyrosyl-DNA phosphodiesterase 1 (TDP1): qHTS in cells in absence of CPT; 420,000 compounds, 15% hits; DT40 Tdp1-/- hTDP1 cells, no CPT, ATP luminescence, 48 h; AID 686978, 2013; Potency, µM (top dose mostly 46.2 µM), hits mostly inhibitors; further: nearly all actives have a fitted effect of over 55% in size
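Luminescent ATP content (CellTiter-Glo) served as the growth readout. Knockout chicken DT40 cells expressing human TDP1 were exposed to compounds without camptothecin for a minimum 48 hr at 37 °C.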
HT1080-NT tox – qHTS for induction of synthetic lethality in tumor cells producing 2HG: qHTS for the HT-1080-NT fibrosarcoma cell line; Potency, µM (top dose mostly 46.1 µM), most hits filed as cytotoxic; HT-1080-NT fibrosarcoma viability, CellTiter-Glo ATP luminescence, 48 h; 360,000 compounds, 1.6% hits; AID 686970, 2013;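 further: NT is the 2HG producing partner of a matched IDH1 knockdown line; nearly all actives have a fitted effect of over 55% in size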
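Read-out is CellTiter-Glo luminescence after 10 minutes at room temperature, following 48 hours' compound treatment of HT-1080-NT cells (750 cells/well, RPMI, 5% FBS, 37 degrees C).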
Numbers stand for hits; i = inactive; ? = inconclusive; nt = no result given; ! = not active in a repeat. Rows were chosen to be rich in hits. Some 17% of all compounds tested hit in one or more screens of this group. The call rests on the fitted dose curve; in most records, active means well fitted curve in the direction sought with a large enough effect; inconclusive means small, poorly fitted or top-dose-only effect, or another doubt; inactive means no such curve, though single readings can be large; an effect the other way counts as inactive or inconclusive.

SMILES | TDP1 cell CPT | TGFb inhibitor | HepG2 tox | HT1080 IDH1KD tx | DT40 TDP1 no CPT | HT1080-NT tox
O=[N+]([O-])c1cccc(NP(=O)(N2CC2)N2CC2)c1 | 2.1µM | i | i | i | 6.5µM | i
CCOc1ccc2nc(NC(=O)c3cccn(Cc4ccc(Cl)cc4)c3=O)sc2c1 | i | i | i | nt | i | nt
Fc1ccc(NC(=S)N2Cc3ccccc3-n3nncc3C2)cc1 | i | i | i | i | ? | i
C[C@@]12CCC(Cl)C[C@H]1CCC1C2CC[C@]2(C)C(=O)CCC12 (some centres not stated) | i | nt | nt | nt | i | nt
Cc1nc(C)c(C(=O)NN=Cc2ccc(N(CCCl)CCCl)cc2)s1 | ? | ? | i | i | 12µM | i
CN1CC(C(=O)c2cccc(C(F)(F)F)c2)C(c2ccc(Cl)cc2)C1 (configuration not stated) | 23.1µM | i | i | i | ? | i
CC(C)(C)n1nnnc1C(CCc1ccccc1)N1CCC2(CC1)C(=O)NCN2c1ccccc1 (configuration not stated) | 21µM | ? | i | ? | 15µM | ?
O=C1NC2CCCCN2C12CCN(CCCN1c3ccccc3CCc3ccc(Cl)cc31)CC2 (configuration not stated) | ? | nt | nt | nt | 24µM | nt
O=C1NC(=O)N(Cc2ccc(F)cc2)C(=O)/C1=C/c1cccs1 | 12µM | i | i | ? | 8.2µM | ?
CCCC[C@H](CN(N=O)[C@@H](Cc1ccccc1)CN(C)N=O)N(CCc1ccccc1)N=O | ? | i | i | i | ? | i
CCN1CCCC(OC(=O)C(c2ccccc2)c2ccccc2)C1 (configuration not stated) | ? | i | i | i | ? | i
Cc1onc(-c2ccccc2Cl)c1C(=O)NCc1ccc2c(c1)cc(C)n2C | ? | i | i | i | 6.5µM | i
Cc1ccc2c(c1)[C@H]1[C@H](CO2)[C@H](c2ccccc2)[C@]2(C)C(=O)N(CC3CCCO3)CC(=O)N12 (some centres not stated) | i | i | i | i | ? | i
Cc1nn(Cc2ccccc2)c(Cl)c1C(=O)NC1CCCc2ccccc21 (configuration not stated) | ? | i | i | i | 21µM | i
COc1ccc(C2SCC(=O)Nc3c2c(C)nn3C2CCOC(C)(C)C2)cc1OC (configuration not stated) | i | i | i | i | i | i
COC(=O)c1cc(NC(=O)Cn2nc(-c3ccccc3)c3c(c2=O)CCCC3)cc(C(=O)OC)c1 | ? | ? | i | nt | 18µM | nt
Cc1ccc(-n2nc(C)cc2NC(=O)COc2cc(C)cc3oc(=O)c4c(c23)CCC4)cc1 | ? | i | i | i | 29.1µM | i
CCOc1ccccc1CN(CCc1ccc2c(c1)OCO2)Cc1ccc(CC)cc1 | ? | i | i | nt | ? | nt
COC(=O)C1=C(c2ccc3ccccc3c2)C[C@@H]2CC[C@H]1N2C(=O)N1CCCCC1 | 2.3µM | ? | i | i | 1.8µM | i
C=CCN1CC[C@]23c4c5ccc(O)c4OC2C(O)C=CC3[C@H]1C5 (some centres not stated) | i | i | i | i | i | i
C[C@H]1CC[C@@H]2[C@@H](C)[C@H]3[C@H](C[C@H]4[C@@H]5CC=C6C[C@@H](O[C@@H]7O[C@H](CO)[C@H](O)[C@H](O[C@@H]8O[C@H](CO)[C@@H](O)[C@H](O)[C@H]8O)[C@H]7O[C@@H]7O[C@@H](C)[C@H](O)[C@@H](O)[C@H]7O)CC[C@]6(C)[C@H]5CC[C@]34C)N2C1 | 14.6µM | ? | 12.6µM | i | ? | i
Cc1cc(Br)c(NC(=O)CN2CC=C(c3ccccc3)CC2)c(Br)c1 | i | i | i | i | ? | i
COC(=O)C1=C(c2ccc3ccccc3c2)C[C@@H]2CC[C@H]1N2C(=O)N1CCC(O)CC1 | ? | i | i | i | ? | i
O=C(CNC(=O)c1ccco1)OCN1C(=O)c2ccccc2C1=O | ? | i | i | i | ? | i
Cc1cc(C)cc(C(=O)OC2C[C@H]3CC[C@@H](C2)N3C)c1 (some centres not stated) | 24µM | nt | nt | nt | 19µM | nt
SMILES | TDP1 cell CPT | TGFb inhibitor | HepG2 tox | HT1080 IDH1KD tx | DT40 TDP1 no CPT | HT1080-NT tox
COC(=O)C(NC(C)=O)(Nc1nc2c(C)cc(C)cc2s1)C(F)(F)F (configuration not stated) | ? | i | i | 13µM | 16µM | 16µM
Cn1c(=O)oc2cc(S(=O)(=O)NCCN3CCN(c4ccccc4)CC3)ccc21 | ? | i | i | i | i | i
COC(=O)C(O)(c1ccc(N(C)C(=O)c2ccc(Cl)c(Cl)c2)cc1)C(F)(F)F (configuration not stated) | ? | i | i | i | ? | i
COC[C@H]1OC(=O)c2coc3c2[C@@]1(C)C1=C(C3=O)[C@@H]2CCC(=O)[C@@]2(C)C[C@H]1OC(C)=O | 0.92µM | ? | i | 23µM | 1.8µM | ?
CC(N)[C@H](O)c1ccccc1 (some centres not stated) | i | nt | nt | nt | i | nt
COc1cccc(CC(=O)N(C)C2CCCN(Cc3ccccc3F)C2)c1 (configuration not stated) | i | i | i | i | ? | i
COc1ccc(C(=O)N2C[C@H]3C[C@@H](C2)c2cccc(=O)n2C3)cc1OC | i | i | i | i | i | i
N#Cc1cccc(NC(=O)N2CC3(CCN(C(=O)Oc4ccccc4)CC3)C2)c1 | i | nt | nt | nt | ? | nt
OC(CNC1CCCCC1)C(F)(F)F (configuration not stated) | i | i | i | i | i | i
O=C1NCN(c2ccccc2)C12CCN(C(c1nnnn1Cc1ccccc1)C1CC1)CC2 (configuration not stated) | ? | ? | i | i | 21µM | i
Cc1nc2c(C(=O)N3CCC4(CC3)OCCO4)cnn2c(C)c1Cc1cccc(Cl)c1 | ? | i | i | i | ? | i
CC(=O)Oc1ccc2c3c1O[C@H]1[C@@H](OC(C)=O)C=C[C@H]4[C@@H](C2)N(C)CC[C@@]341 | i | nt | nt | nt | ? | nt
CN1CCCC2(CCN(C(=O)Oc3ccccc3)CC2)C1 | i | nt | nt | nt | i | nt
CC[C@@H](C(=O)[C@@H](C)[C@@H](O)[C@H](C)[C@@H]1O[C@@H]([C@@H](CC)C(=O)O)CC[C@@H]1C)[C@H]1O[C@]2(C=C[C@@H](O)[C@]3(CC[C@@](C)([C@H]4CC[C@](O)(CC)[C@H](C)O4)O3)O2)[C@H](C)C[C@@H]1C | 0.58µM | ? | i | 2.9µM | 0.52µM | 0.52µM
CCOC(=O)C(O)(c1ccc(N(C)C(=O)c2ccc(Cl)c(Cl)c2)cc1)C(F)(F)F (configuration not stated) | 21µM | i | i | i | 13µM | i
O=C1CC(=O)N(c2ccccc2)C(=O)N1c1ccccc1 | i | i | i | i | i | i
CC(C)[C@H](N)C(=O)OCCOCn1cnc2c(=O)[nH]c(N)nc21 | 1.84µM | i | i | i | 2.91µM | i
Cc1ccc(NCc2cccn2-c2nnc(N3CCC(C(=O)NCc4ccc(OC(C)C)cc4)CC3)s2)cc1 | ? | nt | i | nt | 18.4µM | nt
O=C(c1ccco1)N1CCN(c2nc(C3CC3)nc3sc4c(c23)CCCC4)CC1 | 26µM | ? | i | ? | ? | ?
O=C1NC(=O)N(c2ccc(Cl)cc2)C(=O)/C1=C\c1ccc(Sc2nc3ccccc3[nH]2)o1 | 16µM | i | i | i | ? | i
Cc1cc(O)c2c(c1)C(=O)c1cc(O)cc(O)c1C2=O | 18.4µM | i | i | i | 21.1µM | i
